Measurements taken from PubChem BioAssay (NCATS).
Results filed as inconclusive are left out. Unless noted, the call rests on the fitted dose curve; in most records, active means well fitted curve in either direction with a large enough effect (not every such curve was filed as active); inconclusive means small, poorly fitted or top-dose-only effect, or another doubt; inactive means flat fitted curve, though single readings scatter.

Experiments:
[1] = AP1 Signaling Pathway (AID 357); settings: ME-180 AP-1-bla reporter, EGF-induced, beta-lactamase ratio, 5 h; at 17.2 µM (top of the series) unless noted;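 further: ME-180 reporter cells stimulated with EGF at its EC50 level; on the % scale 0 is the no-effect control and ±100 the full control effect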
Summary of the method: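 Cells are seeded overnight, exposed to compound titrations and an EC50 level of EGF for 5 hours at 37 °C, then loaded with CCF4 dye for 2.5 hours. Beta-lactamase activity under the AP-1 element is read as a blue/green ratio.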

[2] = NFAT Signaling Pathway (AID 444); settings: Jurkat NFAT-bla M1, carbachol, beta-lactamase ratio, 5 h; at 17.2 µM (top of the series) unless noted;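 further: carbachol stimulus at about its EC50 of 1 µM final; on the % scale 0 is the no-effect control and ±100 the full control effect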
Summary of the method: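 Jurkat cells with NFAT-driven β-lactamase reporter and co-expressed M1 receptor, stimulated with carbachol (final 1 uM, ~EC50), compound titration, 5 h at 37 °C. CCF4 loaded 1 h at RT; 460/530 nm ratio gave %activity and AC50.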

[3] = Stat Signaling Pathway (AID 446); settings: ME-180 SIE beta-lactamase reporter, IL-6 stimulated, 5 h; at 17.2 µM (top of the series) unless noted;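 further: ME-180 cervical cancer cells given 40 pM IL-6 alongside compound; SIE-controlled beta-lactamase reporter measured as 460/530 nm FRET emission ratio; on the % scale 0 is the no-effect control and ±100 the full control effect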
Summary of the method: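 Screening format detects activators and inhibitors alike: ME-180 SIE-bla cells stimulated at 40 pM IL-6 for 5 hrs with compound, then dual-emission beta-lactamase read at 405 nm excitation.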

[4] = target: Glucocorticoid receptor (Homo sapiens) (UniProt P04150); assay: GR-GFP Redistribution (AID 450;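 active means compounds whose dose series gives a full or clear partial fitted curve of increased nuclear translocation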; further: potency means the concentration at half of the fitted maximal effect)
Sequence of Glucocorticoid receptor (Homo sapiens) (P04150 whole entry, looked up): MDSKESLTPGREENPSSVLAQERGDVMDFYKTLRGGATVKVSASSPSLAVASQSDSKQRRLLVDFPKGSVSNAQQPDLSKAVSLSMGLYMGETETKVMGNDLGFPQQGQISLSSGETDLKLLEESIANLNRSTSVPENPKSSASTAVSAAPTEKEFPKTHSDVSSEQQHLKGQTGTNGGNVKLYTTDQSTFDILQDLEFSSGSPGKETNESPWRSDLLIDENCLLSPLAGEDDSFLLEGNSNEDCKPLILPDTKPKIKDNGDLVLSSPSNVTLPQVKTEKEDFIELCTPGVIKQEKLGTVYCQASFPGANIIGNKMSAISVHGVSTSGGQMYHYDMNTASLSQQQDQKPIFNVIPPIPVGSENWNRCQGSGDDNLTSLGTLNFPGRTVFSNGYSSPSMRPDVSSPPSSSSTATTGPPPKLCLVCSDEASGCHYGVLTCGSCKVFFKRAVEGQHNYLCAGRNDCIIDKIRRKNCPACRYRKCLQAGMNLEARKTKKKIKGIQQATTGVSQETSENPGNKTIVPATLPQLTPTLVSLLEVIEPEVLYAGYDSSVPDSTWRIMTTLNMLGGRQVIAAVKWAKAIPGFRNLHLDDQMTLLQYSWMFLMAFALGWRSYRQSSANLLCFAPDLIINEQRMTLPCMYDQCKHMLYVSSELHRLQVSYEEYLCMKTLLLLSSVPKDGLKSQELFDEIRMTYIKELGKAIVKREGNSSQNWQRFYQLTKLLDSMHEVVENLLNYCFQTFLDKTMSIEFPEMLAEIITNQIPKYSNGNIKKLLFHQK

COc1ccc(-n2ncc3c(Nc4cccc(C)c4)ncnc32)cc1
inactive: activity change, negative = inhibition [1] 1.56% | activity change, negative = inhibition [2] -11.9% | activity, negative = inhibition [3] -27.7% | Potency [4] > 20.6 µM

COc1ccc(Cl)cc1N=Cc1c(O)cc(C)oc1=O
inactive: activity change, negative = inhibition [1] -3.56% | activity change, negative = inhibition [2] -6.83% | activity, negative = inhibition [3] 5.26% | Potency [4] > 20.6 µM

CC1=C(C(=O)Nc2ccccc2)C(c2ccncc2)C(C#N)=C(SCC(=O)NC(C)C)N1 (stereo not given)
inactive: activity change, negative = inhibition [1] -5.76% | activity change, negative = inhibition [2] 1.05% | activity, negative = inhibition [3] -4.3% | Potency [4] > 20.6 µM

CC(=O)C1(C)OC(N)=C(C#N)C(c2ccccc2)C1(C#N)C#N (stereo not given)
inactive: activity change, negative = inhibition [1] 13.9% | activity change, negative = inhibition [2] -28.6% | activity, negative = inhibition [3] -4.54% | Potency [4] > 20.6 µM

COc1ccc(N2CCN(c3nc4c(c(=O)[nH]c(=O)n4C)n3CCCc3ccccc3)CC2)cc1
inactive: activity change, negative = inhibition [1] 22% | activity change, negative = inhibition [2] -12.3% | activity, negative = inhibition [3] -11% | Potency [4] > 20.6 µM

CCOC(=O)c1c(C)cccc1OCC(N)=O
inactive: activity change, negative = inhibition [1] -9.84% | activity change, negative = inhibition [2] 0.392% | activity, negative = inhibition [3] -2.4% | Potency [4] > 20.6 µM

CC1(C)CC(=O)C2=C(C1)OC(N)=C(C#N)C2C1C=CCCC1 (stereo not given)
inactive: activity change, negative = inhibition [1] 3.93% | activity change, negative = inhibition [2] 24.4% | activity, negative = inhibition [3] -5.68% | Potency [4] > 20.6 µM

CC1(C)NC(=O)N(CC(O)Cn2nnc3ccccc32)C1=O (stereo not given)
inactive: activity change, negative = inhibition [1] 5.85% | activity change, negative = inhibition [2] 8.84% | activity, negative = inhibition [3] 6.79% | Potency [4] > 20.6 µM

CC(C(=O)N1CCOCC1)N1C(=O)c2ccccc2C1=O (stereo not given)
inactive: activity change, negative = inhibition [1] 14.2% | activity change, negative = inhibition [2] -4.66% | activity, negative = inhibition [3] 10.1% | Potency [4] > 20.6 µM

O=c1[nH]nc2n1CCCCC2
inactive: activity change, negative = inhibition [1] 13.2% | activity change, negative = inhibition [2] 9.36% | activity, negative = inhibition [3] 7.42% | Potency [4] > 20.6 µM

CC1(C)CC(=O)C=C(NCCO)C1
inactive: activity change, negative = inhibition [1] 20.8% | activity change, negative = inhibition [2] 2.7% | activity, negative = inhibition [3] 12.6% | Potency [4] > 20.6 µM

CN(C)CCCN1C(=O)C(O)=C(C(=O)c2cc3ccccc3o2)C1c1ccccn1 (stereo not given)
inactive: activity change, negative = inhibition [1] 7.64% | activity change, negative = inhibition [2] 7.35% | activity, negative = inhibition [3] -0.93% | Potency [4] > 20.6 µM

CC1(C)CC(=O)C2=C(C1)N(Cc1ccco1)C(=O)C2(O)C(F)(F)F (stereo not given)
inactive: activity change, negative = inhibition [1] 11.1% | activity change, negative = inhibition [2] -3.91% | activity, negative = inhibition [3] -2.61% | Potency [4] > 20.6 µM

O=C1C2ON(c3ccccc3)C(c3ccncc3)C2C(=O)N1c1ccccc1 (stereo not given)
inactive: activity change, negative = inhibition [1] -0.837% | activity change, negative = inhibition [2] 3.71% | activity, negative = inhibition [3] 1.91% | Potency [4] > 20.6 µM

COc1ccc(C(C)=O)cc1CSCCC(=O)O
inactive: activity change, negative = inhibition [1] 3.88% | activity change, negative = inhibition [2] 2.2% | activity, negative = inhibition [3] 15.2% | Potency [4] > 20.6 µM

O=C(NCCN1CCOCC1)c1ccc(=O)oc1
inactive: activity change, negative = inhibition [1] 4.3% | activity change, negative = inhibition [2] 8.89% | activity, negative = inhibition [3] 4.33% | Potency [4] > 20.6 µM

CCC(=O)Nc1cc(-c2nn(C)c(=O)c3ccccc23)ccc1N1CCCCC1
inactive: activity change, negative = inhibition [1] -16.8% | activity change, negative = inhibition [2] -13.8% | activity, negative = inhibition [3] -6.35% | Potency [4] > 20.6 µM

O=C(O)CCCC(=O)N1CCN(C(c2ccccc2)c2ccccc2)CC1
inactive: activity change, negative = inhibition [1] 1.43% | activity change, negative = inhibition [2] 7.29% | activity, negative = inhibition [3] 0.344% | Potency [4] > 20.6 µM

CC1(C)CC(=O)C(C2=NC(C)(C)Cc3ccccc32)=C(O)C1
inactive: activity change, negative = inhibition [1] 2.44% | activity change, negative = inhibition [2] 2.48% | activity, negative = inhibition [3] 0.129% | Potency [4] > 20.6 µM

CCCCN(C(=O)CCC(=O)O)C1CC(=O)N(c2ccc(OCCC)cc2)C1=O (stereo not given)
inactive: activity change, negative = inhibition [1] 0.952% | activity change, negative = inhibition [2] -3.79% | activity, negative = inhibition [3] 5.12% | Potency [4] > 20.6 µM

Cc1cc(=O)oc(C)c1C(=O)N1CCN(C)CC1
inactive: activity change, negative = inhibition [1] 5.91% | activity change, negative = inhibition [2] 17.3% | activity, negative = inhibition [3] 5.89% | Potency [4] > 20.6 µM

CCOC(=O)C1CCCN(c2nc3ccccc3nc2C(C#N)C(=O)OCCOC)C1 (stereo not given)
inactive: activity change, negative = inhibition [1] -28.5% | activity change, negative = inhibition [2] -3.48% | activity, negative = inhibition [3] -2.06% | Potency [4] > 20.6 µM

CC(=O)NCC(=O)OCN1C(=O)c2ccccc2C1=O
inactive: activity change, negative = inhibition [1] 10.5% | activity change, negative = inhibition [2] -1.05% | activity, negative = inhibition [3] 0.512% | Potency [4] > 20.6 µM

COc1ccc2[nH]c(C)c(C(=O)CN3CCOCC3)c2c1
inactive: activity change, negative = inhibition [1] 12.7% | activity change, negative = inhibition [2] -9.22% | activity, negative = inhibition [3] -2.66% | Potency [4] > 20.6 µM

Cn1ncc2nnn(-c3ccccc3)c(=O)c21
inactive: activity change, negative = inhibition [1] 3.86% | activity change, negative = inhibition [2] -4.96% | activity, negative = inhibition [3] 3.98% | Potency [4] > 20.6 µM
